Assay results from PubChem BioAssay (NCATS).
Results filed as inconclusive are left out. A call without a number means that no potency is given here. The source made the active and inactive calls. Unless noted, the call rests on the fitted dose curve; in most records, active means well fitted curve in the direction sought with a large enough effect; inconclusive means small, poorly fitted or top-dose-only effect, or another doubt; inactive means no such curve, though single readings can be large; an effect the other way counts as inactive or inconclusive.

What was measured:
[1] = Counterscreen for APE1 Inhibitors: Fluorescent Dye Displacement Validation Assay (AID 1707)
Outline: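 Assay buffer: Tris-HCl pH7.5 with 50mM NaCl, 2 mM MgCl2, 0.01% Tween-20. Dye 250 nM, duplex 50 nM final. Readout: decrease in ThO endpoint fluorescence, 480 nm excitation, 540 nm emission.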

[2] = biological target: Endonuclease 4 (Escherichia coli (strain K12)) (UniProt P0A6C1); assay: Counterscreen for APE1 Inhibitors: qHTS Validation Assay for Inhibitors of Endonuclease IV (AID 1708)
Outline: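 Enzymatic AP-site incision assay using a double-stranded THF substrate labelled with TAMRA and BHQ-2; released fluorescence signals activity. Enzyme 2 nM, substrate 50 nM, 15 min compound preincubation.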

[3] = qHTS for differential inhibitors of proliferation of Plasmodium falciparum line GB4 (AID 1816); settings: Potency: Plasmodium falciparum GB4 proliferation inhibition;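 further: parasite growth measured after 72 h incubation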; further: potency means the concentration at half of the fitted maximal effect
[4] = qHTS for differential inhibitors of proliferation of Plasmodium falciparum line 3D7 (AID 1876); further: potency means the concentration at half of the fitted maximal effect
[5] = qHTS for differential inhibitors of proliferation of Plasmodium falciparum line D10 (AID 1877);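 further: parasites grown with compound for 72 h before DNA staining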; further: potency means the concentration at half of the fitted maximal effect
[6] = qHTS for differential inhibitors of proliferation of Plasmodium falciparum line Dd2 (AID 1882); settings: Potency: Plasmodium falciparum Dd2 proliferation inhibition; further: nearly all actives have a fitted effect of over 65% in size; further: potency means the concentration at half of the fitted maximal effect
Outline: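 SYBR Green I DNA fluorescence read-out, ex 485/em 535 nm. Signals were normalized to 0.29 uM artemisinin and DMSO wells, then corrected using vehicle-only plates flanking each stack. Parasite growth ran 72 h in erythrocytes before lysis.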

[7] = qHTS for differential inhibitors of proliferation of Plasmodium falciparum line HB3 (AID 1886); settings: Potency: Plasmodium falciparum HB3 proliferation inhibition;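 further: parasites grown with compound for 72 h before SYBR Green readout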; further: potency means the concentration at half of the fitted maximal effect
[8] = qHTS Assay for Identification of Small Molecule Inducers of Hypoxia Response (AID 2120; active means well fitted curve in the direction sought with a large enough effect in the signal ratio, with a control signal flat, not every such curve was filed as active; the % refers to the signal ratio)
Outline: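 HRE-beta-lactamase reporter in CellSensor HRE-bla ME-180 cells, 2500 cells/well in Opti-MEM with 0.5% dialyzed FBS; compounds tested as titration series, 17 h at 37 degrees C. CCF4 substrate 2.5 h at room temperature; AC50 from 460/530 nm ratio.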

[9] = biological target: Ferritin light chain (Equus caballus) (UniProt P02791); assay: qHTS Validation Assay for Identification of Novel General Anesthetics (AID 2323); further: series mostly up to about 77 µM
Sequence of Ferritin light chain (Equus caballus) (P02791 2-175 limits assumed): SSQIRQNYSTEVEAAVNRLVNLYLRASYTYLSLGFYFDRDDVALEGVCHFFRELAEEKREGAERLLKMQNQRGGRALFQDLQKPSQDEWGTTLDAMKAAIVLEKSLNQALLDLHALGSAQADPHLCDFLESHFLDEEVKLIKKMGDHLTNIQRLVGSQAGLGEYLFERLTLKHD
Outline: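 Apoferritin from horse spleen (10 uM) was mixed with 1-aminoanthracene at 50% saturation in PBS, then compounds were added. After 10 min at room temperature, fluorescence was read (ex 380 nm, em 535 nm) and normalized to free-probe and complex controls.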

[10] = biological target: ATP-dependent DNA helicase Q1 (Homo sapiens) (UniProt P46063); assay: qHTS Validation Assay for Inhibitors of RecQ-Like Dna Helicase 1 (RECQ1) (AID 2353)
Sequence of ATP-dependent DNA helicase Q1 (Homo sapiens) (P46063 whole entry, looked up): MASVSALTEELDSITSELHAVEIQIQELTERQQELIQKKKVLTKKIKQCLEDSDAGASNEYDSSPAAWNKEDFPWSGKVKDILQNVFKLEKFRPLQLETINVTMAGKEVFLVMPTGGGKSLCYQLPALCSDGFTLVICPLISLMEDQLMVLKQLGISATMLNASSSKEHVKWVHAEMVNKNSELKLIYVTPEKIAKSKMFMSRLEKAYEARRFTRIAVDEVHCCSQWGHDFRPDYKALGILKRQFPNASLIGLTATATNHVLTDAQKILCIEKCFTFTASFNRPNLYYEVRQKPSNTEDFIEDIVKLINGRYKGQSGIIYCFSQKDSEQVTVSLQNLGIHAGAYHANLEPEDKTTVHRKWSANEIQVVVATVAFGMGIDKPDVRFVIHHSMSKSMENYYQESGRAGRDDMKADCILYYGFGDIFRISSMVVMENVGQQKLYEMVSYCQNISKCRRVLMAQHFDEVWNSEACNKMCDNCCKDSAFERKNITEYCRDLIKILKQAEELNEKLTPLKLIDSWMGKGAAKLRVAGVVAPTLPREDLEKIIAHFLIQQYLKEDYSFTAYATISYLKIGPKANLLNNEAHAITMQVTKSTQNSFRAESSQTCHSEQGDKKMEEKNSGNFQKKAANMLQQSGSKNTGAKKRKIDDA
Outline: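 50 nM RECQ1T1 preincubated 15 min with compound in Tris pH 8.0 buffer with MgCl2, DTT, Tween-20 and 2.5 ug/ml poly(dI-dC); started with 200 nM TAMRA/BHQ-2 forked duplex and 2 mM ATP. Unwinding read as fluorescence (525/598 nm), two reads 2 h apart.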

[11] = biological target: RecQ-like DNA helicase BLM (Homo sapiens) (UniProt P54132); assay: qHTS Validation Assay for Inhibitors of Bloom's syndrome helicase (BLM) (AID 2364)
Sequence of RecQ-like DNA helicase BLM (Homo sapiens) (P54132 whole entry, looked up): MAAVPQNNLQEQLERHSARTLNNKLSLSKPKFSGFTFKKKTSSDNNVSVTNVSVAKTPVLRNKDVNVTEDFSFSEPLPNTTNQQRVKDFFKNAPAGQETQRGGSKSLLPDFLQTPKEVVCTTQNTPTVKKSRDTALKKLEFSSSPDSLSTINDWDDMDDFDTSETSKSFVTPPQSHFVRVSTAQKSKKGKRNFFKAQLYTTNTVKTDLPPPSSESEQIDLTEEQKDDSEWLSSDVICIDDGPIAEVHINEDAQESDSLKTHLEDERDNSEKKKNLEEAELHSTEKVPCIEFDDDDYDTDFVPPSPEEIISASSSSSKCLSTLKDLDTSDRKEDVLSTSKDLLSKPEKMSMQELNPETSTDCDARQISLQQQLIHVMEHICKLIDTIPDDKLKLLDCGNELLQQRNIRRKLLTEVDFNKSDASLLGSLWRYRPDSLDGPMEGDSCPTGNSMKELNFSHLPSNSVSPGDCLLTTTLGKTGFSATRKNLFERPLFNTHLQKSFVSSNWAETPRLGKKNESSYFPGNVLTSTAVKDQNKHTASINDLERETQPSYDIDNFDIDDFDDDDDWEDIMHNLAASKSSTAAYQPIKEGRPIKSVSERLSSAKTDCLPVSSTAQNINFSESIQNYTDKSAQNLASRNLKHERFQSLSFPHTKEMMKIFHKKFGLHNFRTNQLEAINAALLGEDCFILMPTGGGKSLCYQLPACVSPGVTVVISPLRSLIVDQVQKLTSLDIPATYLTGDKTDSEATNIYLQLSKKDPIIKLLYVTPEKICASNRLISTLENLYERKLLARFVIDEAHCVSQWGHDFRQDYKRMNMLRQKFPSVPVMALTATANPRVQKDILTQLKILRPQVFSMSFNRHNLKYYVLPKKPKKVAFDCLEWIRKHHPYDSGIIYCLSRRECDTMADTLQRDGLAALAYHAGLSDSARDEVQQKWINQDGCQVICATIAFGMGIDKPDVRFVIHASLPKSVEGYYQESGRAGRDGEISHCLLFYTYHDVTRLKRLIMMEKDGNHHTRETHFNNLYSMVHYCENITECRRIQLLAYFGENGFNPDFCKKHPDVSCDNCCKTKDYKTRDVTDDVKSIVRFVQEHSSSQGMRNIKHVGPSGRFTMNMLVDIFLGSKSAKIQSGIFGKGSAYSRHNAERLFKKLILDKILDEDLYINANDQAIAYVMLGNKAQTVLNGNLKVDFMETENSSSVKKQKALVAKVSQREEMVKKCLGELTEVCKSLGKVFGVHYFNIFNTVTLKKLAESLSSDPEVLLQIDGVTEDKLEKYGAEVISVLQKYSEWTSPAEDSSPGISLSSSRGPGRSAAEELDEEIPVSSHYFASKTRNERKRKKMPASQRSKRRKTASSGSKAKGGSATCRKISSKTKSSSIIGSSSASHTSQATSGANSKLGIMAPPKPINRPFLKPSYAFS
Outline: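 Forked 20-bp duplex substrate (200 nM, TAMRA/BHQ-2) plus 2 mM ATP added after 15 min compound preincubation with 50 nM enzyme, pH 8.0, poly(dI-dC) 2.5 ug/ml. Strand separation followed by fluorescence (525/598 nm) over 2 h, normalized to enzyme-free and DMSO controls.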

[12] = Cytometric Cell-Based qHTS for Inhibitors of the mTORC1 Signaling Pathway in MEF (Tsc2-/-, p53-/-) Cells (AID 2660);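 further: Tsc2 and p53 null MEFs carrying empty vector with compound for 24 h; percent of cells above a phospho-rpS6 to PI ratio cutoff in each well; series mostly up to about 38 µM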
Outline: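 Cells are plated, treated with compound for 24 hrs at 37 degree Celsius, then fixed, blocked and immunostained for phospho-rpS6 Ser235/236. Propidium iodide counterstain follows. Per-well % positive cells is derived from the PI-normalized phospho-S6 signal.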

[13] = High Content Imaging Cell-Based qHTS for Inhibitors of the mTORC1 Signaling Pathway in MEF (Tsc2-/-, p53-/-) Cells (AID 2666);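 further: percent of cells scored positive for phospho-rpS6 Ser235/236 immunostaining by imaging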; further: potency means the concentration at half of the fitted maximal effect
Outline: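 Cells were plated, dosed with compound after 24 hrs, and incubated another 24 hrs at 37 degree Celsius. Fixed cells were immunostained for phospho-rpS6 Ser235/236 and counterstained, and the normalized signal was scored as % active cells against rapamycin and DMSO controls.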

[14] = High Content Imaging Cell-Based qHTS for Inhibitors of the mTORC1 Signaling Pathway in MEF Cells (AID 2667); further: potency means the concentration at half of the fitted maximal effect
Outline: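 Immunofluorescence for rpS6 phosphorylation in MEFs of Tsc2-/-, p53-/- background rescued with WT Tsc2. Compound exposure lasted 24 hrs. Inhibition was scored against rapamycin-treated control wells.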

[15] = Cytometry Cell-Based qHTS for Inhibitors of the mTORC1 Signaling Pathway in MEF cells (AID 2668); further: potency means the concentration at half of the fitted maximal effect
Outline: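 Pathway inhibition in WT Tsc2-rescued Tsc2-/-, p53-/- MEFs is measured as the Alexa-488 phospho-rpS6 to propidium iodide intensity ratio after 24 hrs of compound at 37 degree Celsius. PI-stained cell number gives viability.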

[16] = Validation screen for small molecules that induce DNA re-replication in MCF 10A normal breast cells (AID 463097); further: nearly all actives have a fitted effect of over 60% in size
Outline: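 DNA re-replication was detected as a rise in nuclei with elevated Hoechst fluorescence after a 48 hr compound exposure of MCF 10A cells at 37 C.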

[17] = biological target: Ubiquitin carboxyl-terminal hydrolase 2 (Homo sapiens) (UniProt O75604); assay: qHTS Validation Assay for Inhibitors of Ubiquitin-specific Protease USP2a Using CHOP2 as the Reporter (AID 463106)
Sequence of Ubiquitin carboxyl-terminal hydrolase 2 (Homo sapiens) (O75604 whole entry, looked up): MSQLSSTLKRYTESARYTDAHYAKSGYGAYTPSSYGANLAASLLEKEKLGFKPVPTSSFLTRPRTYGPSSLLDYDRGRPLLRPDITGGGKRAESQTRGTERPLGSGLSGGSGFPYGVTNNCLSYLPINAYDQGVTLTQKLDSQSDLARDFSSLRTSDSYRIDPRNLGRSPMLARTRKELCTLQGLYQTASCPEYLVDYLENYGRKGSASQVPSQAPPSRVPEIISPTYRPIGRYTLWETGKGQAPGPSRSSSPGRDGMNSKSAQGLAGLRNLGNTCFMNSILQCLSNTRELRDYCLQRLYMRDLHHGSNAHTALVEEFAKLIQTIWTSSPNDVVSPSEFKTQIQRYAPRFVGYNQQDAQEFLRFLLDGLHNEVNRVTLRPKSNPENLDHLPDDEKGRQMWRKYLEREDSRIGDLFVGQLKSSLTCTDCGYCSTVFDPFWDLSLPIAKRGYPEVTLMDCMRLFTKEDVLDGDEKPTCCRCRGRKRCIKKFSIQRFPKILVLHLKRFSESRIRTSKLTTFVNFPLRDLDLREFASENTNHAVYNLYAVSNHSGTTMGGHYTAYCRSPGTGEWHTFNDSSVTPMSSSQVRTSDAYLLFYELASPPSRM
Outline: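 10nM USP2 core + cpd, 30min RT; add 25nM Ub-CHOP2/25nM substrate; 60min RT; FI 485/531nm. Buffer Tris pH 8.0, CaCl2, BME, CHAPS. Norm. to NEM = 100% inhibition; time-zero read flags fluorescent artifacts.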

[18] = biological target: DNA repair nuclease/redox regulator APEX1 (Homo sapiens) (UniProt P27695); assay: qHTS Validation Assay for Inhibitors of the Human Apurinic/apyrimidinic Endonuclease 1 (APE1) (AID 1705;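 further: TAMRA fluorescence gain over two minutes as APE1 cuts a quenched THF abasic duplex; series mostly up to about 57 µM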)
Sequence of DNA repair nuclease/redox regulator APEX1 (Homo sapiens) (P27695 whole entry, looked up): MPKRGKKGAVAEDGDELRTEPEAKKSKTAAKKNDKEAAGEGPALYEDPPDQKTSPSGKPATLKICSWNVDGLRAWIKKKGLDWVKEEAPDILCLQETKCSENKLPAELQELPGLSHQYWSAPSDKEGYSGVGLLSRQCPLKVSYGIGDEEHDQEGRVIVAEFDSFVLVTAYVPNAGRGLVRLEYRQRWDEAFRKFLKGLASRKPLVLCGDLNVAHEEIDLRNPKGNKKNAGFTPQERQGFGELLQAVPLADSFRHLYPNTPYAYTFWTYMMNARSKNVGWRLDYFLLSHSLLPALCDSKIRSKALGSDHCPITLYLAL
Outline: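 Endonuclease activity of human APE1 is followed as dequenching when the enzyme incises a tetrahydrofuran abasic site in a short duplex labelled 5'-TAMRA/3'-BHQ-2 (50 nM final), after 15 min enzyme–compound preincubation at room temperature.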

[19] = qHTS for differential inhibitors of proliferation of Plasmodium falciparum line 7G8 (AID 1815);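 further: parasite growth measured after three days of incubation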; further: potency means the concentration at half of the fitted maximal effect
[20] = qHTS for differential inhibitors of proliferation of Plasmodium falciparum line W2 (AID 1883); settings: Potency: Plasmodium falciparum W2 proliferation inhibition;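 further: parasites grown with compound for 72 h before lysis and staining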; further: potency means the concentration at half of the fitted maximal effect

Row | Compound | outcome [1] | Potency [2] | Potency [3] | Potency [4] | Potency [5] | Potency [6] | Potency [7] | outcome [8] | outcome [9] | Potency [10] | Potency [11] | outcome [12] | Potency [13] | Potency [14] | Potency [15] | Potency [16] | outcome [17] | Potency [18] | Potency [19] | Potency [20]
1 | CN=C(NC#N)NCCSCc1nc[nH]c1C | inactive | inactive | inactive | inactive | inactive | inactive | inactive | inactive | inactive | inactive | inactive | inactive | inactive | inactive | inactive | inactive | inactive |  |  | 
2 | COC(=O)[C@@H](N)Cc1ccc(O)c(O)c1 | inactive | inactive | 14.1 µM (active) |  |  | inactive |  |  | inactive | inactive | inactive | inactive | inactive | inactive | inactive |  | inactive |  |  | 
3 | CCCCNc1ccc(C(=O)OCCN(C)C)cc1 | inactive |  |  |  |  | inactive | inactive |  | inactive | inactive |  | inactive | inactive | inactive | inactive |  | inactive | inactive | inactive | inactive
4 | CCn1cc(C(=O)O)c(=O)c2cc3c(cc21)OCO3 | inactive | inactive |  |  | inactive | inactive |  |  |  | inactive | inactive | inactive | inactive | inactive | inactive |  |  |  |  | 
5 | O=C(CCCN1CCC(O)(c2cccc(C(F)(F)F)c2)CC1)c1ccc(F)cc1 | inactive | inactive | 3.16 µM (active) | 3.55 µM (active) | 12.6 µM (active) | 3.98 µM (active) | 10 µM (active) |  |  | inactive | inactive | inactive | inactive |  | 13.1 µM (active) | inactive | inactive |  | 3.55 µM (active) | 2.24 µM (active)
6 | CC[N+](C)(C)c1cccc(O)c1 | inactive | inactive | inactive |  |  | inactive | inactive |  | inactive | inactive |  | inactive | inactive | inactive | inactive | inactive | inactive |  | inactive | inactive
7 | CNC1(C)C2CCC(C2)C1(C)C (stereo unspecified) | inactive | inactive | 12.6 µM (active) | inactive | inactive | inactive | inactive |  | inactive | inactive | inactive | inactive | inactive | inactive |  | inactive |  |  | inactive | 8.91 µM (active)
8 | CC(C)(C)c1ccc(C(=O)CCCN2CCC(OC(c3ccccc3)c3ccccc3)CC2)cc1 |  |  |  |  |  |  |  |  |  |  |  |  | 20.7 µM (active) | 4.65 µM (active) |  |  |  |  |  | 
9 | CCC(=O)c1ccc2c(c1)N(CCCN(C)C)c1ccccc1S2 | inactive |  | 11.2 µM (active) | 10 µM (active) | 17.8 µM (active) |  | 11.2 µM (active) |  | inactive | inactive | inactive | inactive | inactive | 16.5 µM (active) |  |  | inactive |  | 8.91 µM (active) | 5.01 µM (active)
10 | O=C(CCNNC(=O)c1ccncc1)NCc1ccccc1 | inactive |  |  |  |  | inactive |  |  | inactive | inactive | inactive | inactive | inactive | inactive | inactive | inactive | inactive |  |  | 
11 | CC1=C(C)C(=O)C(CCCCC#CCCCC#CCO)=C(C)C1=O | inactive |  | 2.51 µM (active) | 8.91 µM (active) | 14.1 µM (active) | 10 µM (active) | 8.91 µM (active) |  |  | inactive |  | inactive | inactive |  |  |  | inactive |  | 2.24 µM (active) | 3.55 µM (active)
12 | CCN(CC)CCCN(c1ccccc1)C1Cc2ccccc2C1 |  |  |  |  |  |  |  |  |  |  |  | inactive | inactive |  |  |  |  |  |  | 
13 | CN1C(=O)CC[C@H]1c1cccnc1 |  |  |  |  |  |  |  |  |  |  |  | inactive | inactive | inactive |  |  | inactive |  |  | 
14 | C[n+]1cc2c3c(ccc2c2ccc4cc5c(cc4c21)OCO5)OCO3 |  |  | 2.82 µM (active) | 2.82 µM (active) | 3.55 µM (active) | 6.31 µM (active) | 3.16 µM (active) |  | inactive | inactive |  |  | inactive | inactive | inactive |  | inactive |  | 4.47 µM (active) | 2.51 µM (active)
15 | Cc1cccc(C)c1NC(=O)C(C)N (stereo unspecified) |  |  |  |  |  |  |  |  |  |  |  | inactive | inactive | inactive | inactive |  | inactive |  |  | 
16 | CN/C(=C\[N+](=O)[O-])NCCSCc1ccc(CN(C)C)o1 | inactive | inactive |  |  |  |  |  |  | inactive | inactive |  | inactive | inactive | inactive |  | inactive |  |  |  | 
17 | COc1ccc2c(c1OC)C(=O)O[C@@H]2[C@H]1c2c(cc3c(c2OC)OCO3)CCN1C |  |  |  |  |  |  |  |  |  |  |  | inactive | inactive | inactive | inactive |  | inactive |  |  | 
18 | CC(=O)[C@@]1(O)CC[C@H]2[C@@H]3CCC4=CC(=O)CC[C@]4(C)[C@H]3CC[C@@]21C |  |  |  |  |  |  |  |  |  |  |  | inactive | inactive | inactive |  |  | inactive |  |  | 
19 | C[N+](C)(C)CCCCCCCCCC[N+](C)(C)C | inactive | inactive |  |  |  |  |  |  |  | inactive | inactive | inactive | inactive | inactive |  | inactive | inactive |  |  | 
20 | CN(C)CCOC(=O)COc1ccc(Cl)cc1 | inactive |  |  | inactive |  | inactive | inactive |  | inactive | inactive |  | inactive | inactive | inactive |  | inactive | inactive |  | inactive | inactive
